About 4,700 (1.3%) of roughly 370,000 compounds were called active.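 How the source made its calls: active means inhibition above the plate cutoff, the mean of all test compounds on that plate plus 3 SD (cut at about 35% in these data); inactive means the rest.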 The entries come from a sample that favours actives as a whole.
assay: binders of r(CAG) RNA repeats, primary screen, biochemical, fluorescence (AID 651821); details: r(CAG) RNA repeat, TO-PRO-1 dye displacement fluorescence; at 3 µM; stronger effect = higher value;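 further: 0% = DMSO alone and 100% = 100 µM mitoxantrone as full dye displacement; higher means more dye released from RNA so lower well fluorescence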

inhibition, inactive:
CCCCCNC(=O)C(c1ccc(OC)cc1)n1c(=O)c(-c2ccccc2)nc2ccccc21 (stereo not drawn) 7.62%, CCCCCCCCN1C(=O)[C@@H](CC(=O)N2CCN(C(=O)OCC)CC2)C[C@@]2(C(=O)OC)C1=C[C@H](C1CCCC1)O[C@@H]2C 5.15%, N#CCC[C@H]1CC[C@]2(CCCN(Cc3ccc(Cl)cc3)C2)O1 1.52%, O=C(CCCN1C(=O)c2cccc3cccc(c23)C1=O)N1CCN(Cc2ccc3c(c2)OCO3)CC1 -5.35%, COC(=O)c1cccc(Cn2ccc3ccc(-c4ccc5ccn(C(=O)c6ccccc6C)c5c4)cc32)c1 10.1%, CCCCN1C(=O)C(=O)N(CC(=O)Nc2cccc(C(C)=O)c2)C1=O 4.35%, COc1ccc(NC(=O)N(C)C[C@@H]2OCCCC[C@@H](C)Oc3ccc(NC(=O)NC4CCCCC4)cc3C(=O)N([C@H](C)CO)C[C@@H]2C)cc1 10%, CC(Oc1ccccc1[N+](=O)[O-])C(=O)N/N=C/c1ccoc1 (stereo not drawn) 6.95%, COC(=O)[C@]12C[C@H](CC(=O)NCc3cccs3)C(=O)N(CCc3ccc(OC)c(OC)c3)C1=C[C@H](C(C)C)O[C@@H]2C1CC1 3.01%, COc1ccccc1-n1c(SCC(=O)O)nc2sc3c(c2c1=O)CCC3 5.16%, O=C(CSc1nnc(SCc2ccc(F)cc2)s1)Nc1ccc(C(=O)O)cc1 24.4%, O=S1(=O)c2c(cccc2N2CCSCC2)Oc2ccccc2CN1Cc1cn(Cc2ccc(F)cc2)nn1 8.25%, C=CCCC(=O)Nc1nc(C)c(-c2csc(Nc3ccc(Cl)cc3)n2)s1 31.7%, COC(=O)c1c(NC(=O)CSc2nncs2)sc2c1CCCCC2 0.27%, COC(=O)C[C@@H]1CC[C@@H]2[C@@H](COc3ccc(NC(=O)Nc4ccc(F)c(F)c4)cc3C(=O)N2C)O1 3.67%, Cc1ccc(CSc2nc3[nH]ncc3c(=O)[nH]2)cc1 -3.55%, Cc1noc(NS(=O)(=O)c2ccc(N3CC(O)=C(c4ccccc4)C3=N)cc2)c1C 2.76%, O=C(NC1CCCCN(Cc2ccc(Cl)cc2)C1=O)c1ccc(Br)cc1 (stereo not drawn) 2.36%, Cc1ccc(C(=O)O)c(NC=O)c1OCc1ccccc1 0.76%, C=CCN1C(=O)[C@@H](CC(=O)NCC2CCCCC2)[C@]2(C(=O)OC)CCCCC=C12 2.39%, CC(=O)Nc1ccc(S(=O)(=O)NCCc2ccccc2)cc1 -3.69%, COC(=O)C1=C(C)N(Cc2cccc(C(F)(F)F)c2)C(=NCc2cccc(C(F)(F)F)c2)NC1c1ccccc1C(F)(F)F (stereo not drawn) 1.52%, COc1ccc(CC(N)c2csc(NC(=O)Nc3ccc(C(C)C)cc3)n2)cc1 (stereo not drawn) 30.9%, O=C(CCCCCN1C(=O)C2C3C=CC(C3)C2C1=O)Nc1ccccn1 (stereo not drawn) 1.49%, Cc1c[nH]c2cccc(-c3ccc(Cl)cc3)c12 1.17%, O=C(COc1ccccc1)Nc1ccc(C(=O)N2CCCC2)cc1 -1.86%, C=CCSc1nnc2c(n1)-c1cccc3cccc-2c13 7.81%, O=C(COc1ccccc1)Nc1nonc1NC(=O)COc1ccccc1 8.22%, Cc1ccc(S(=O)(=O)N/N=C(\c2ccccc2)C2CC2)cc1 -0.89%, O=C(NCc1ccccc1)[C@@H]1CCCN1C(=O)[C@@H](NS(=O)(=O)c1ccc(F)cc1F)C1CCCCC1 -1.8%, N#Cc1ccc(OCCCN2CCC(C(O)(c3ccccc3)c3ccccc3)CC2)c(F)c1 -1.54%, COC(=O)C[C@@H]1CC[C@@H]2[C@H](COc3ccc(NC(=O)c4cccc(F)c4)cc3C(=O)N2C)O1 -0.86%, O=C(CSc1nnc(-c2ccncc2)n1-c1ccc(Cl)cc1)Nc1ccc(C(=O)O)cc1 3.19%, O=C(CCn1nnc2ccccc2c1=O)N[C@@H](Cc1c[nH]c2ccccc12)C(=O)O 2.19%, O=C(CSc1nc2ccccc2n1Cc1ccccc1Cl)N/N=C\c1c[nH]c2ccccc12 12.2%, COC(=O)c1sccc1NS(=O)(=O)c1ccc(F)cc1F 1.91%, CC(=O)Nc1ccc(C(=O)CSc2nc3ccc(C)cc3[nH]2)cc1 14.5%, O=S(=O)(c1cccs1)N1CCCc2nc(-c3ccc(Br)cc3)ccc21 4.14%, COc1cccc(CNC(=O)CNS(=O)(=O)c2ccc3nc(C)sc3c2)c1OC 0.91%, CCCCCCc1cc2cc(-c3nnc(-c4cccc(OC)c4)o3)c(=O)oc2cc1O 0.83%, CC(=O)c1ccc(S(=O)(=O)NCC2CCN(C(=O)C(=O)c3cccs3)CC2)cc1 2.35%, Cc1c(C)c2cc3c4c(oc3c(C)c2oc1=O)CCCC4 5.96%, O=C(/C=C/Nc1ccc(S(=O)(=O)Nc2cnc3ccccc3n2)cc1)c1cccnc1 5.52%, Cc1c(C(=O)CN2CCOCC2)[nH]c2ccccc12 1.32%, Cc1noc(C)c1NC(=O)Nc1ccc2c(c1)C(=O)N([C@H](C)CO)C[C@H](C)[C@H](CN(C)Cc1ccncc1)OCCCC[C@@H](C)O2 6.45%, COc1ccc(-c2csc3ncnc(N4CCN(S(=O)(=O)c5cccc(F)c5)CC4)c23)cc1 3.79%, Cc1ccc(-n2c(SCC(=O)Nc3cccc4ccccc34)nnc2-c2ccco2)cc1 6.64%, CCCCC(NC(=O)c1cccc(Br)c1)C(=O)O (stereo not drawn) 0.46%, O=C(CSc1nnc(-c2cccc(Cl)c2)n1Cc1ccco1)Nc1ccc(OCc2ccccc2)cc1 8.04%, CC(C)CC(=O)N/C(N)=N/c1nc2ccccc2s1 0.1%, COc1cc(NC(=O)C2CCCN(S(=O)(=O)c3ccc(C(C)(C)C)cc3)C2)cc(OC)c1 (stereo not drawn) 9.76%, c1csc(-c2nnc(SCc3nc4ccccc4[nH]3)o2)c1 0.42%, CC(=O)Oc1ccc(C)cc1N1C(=O)c2ccc(C(=O)O)cc2C1=O 4.11%, CC(=O)Nc1ccc(NC(=O)c2ccc3c(c2)C(=O)N(c2ccccc2C)C3=O)cc1 -2.08%, CCc1nnc(NC(=O)CCN(c2ccc(C)cc2)S(=O)(=O)c2ccccc2)s1 1.09%, CCCCC[C@@H]1C=C(C(=O)OCC)[C@H](c2ccccc2)N1S(=O)(=O)c1ccc(C)cc1 5.36%, CCOc1ccccc1NS(=O)(=O)c1c[nH]c(C(=O)OC)c1 -0.7%, C#CCN([C@H](C(=O)OC)C(C)CC)S(=O)(=O)c1ccccc1Br (stereo partly drawn) -1.79%, CCOc1ccc(NC(=O)C(C)N2C(=O)c3ccccc3C2=O)cc1 (stereo not drawn) -4.17%, N#Cc1c(-c2ccc(Cl)cc2)c2c([nH]c1=S)CCCC2 17.9%, COc1ccc(Br)c2c1C(=O)CC2 -1.62%, O=C(c1ccc2c(c1)OCO2)N1CCNc2ccccc2C1 2.38%, O=C1C=C(c2ccc(Cl)cc2)C(=O)N1Nc1ccccc1 8.98%, C=CCN1C(=O)[C@H](CC(=O)NCCCN2CCCC2=O)[C@@]2(C(=O)OCC)CCCC=C12 1.48%, C=C(C)C1CC23C(=O)C4(C(=O)c5ccccc5)C[C@@]5(C)CCC(CC2C1(C)C)(C4=O)C35OC (stereo partly drawn) 8.07%, CCCCCCCCNS(=O)(=O)/C=C/c1cc(C)ccc1CNC(=O)OC(C)(C)C 5.11%, CCn1cc(CN2CCCC(CNS(=O)(=O)Cc3ccccc3)C2)cn1 (stereo not drawn) 0.88%

inhibition, active:
O=c1cc(CN2CCN(S(=O)(=O)/C=C/c3ccccc3)CC2)c2ccc(O)cc2o1 40%, CC(C(=O)Nc1ccc(O)c(C(=O)O)c1)N1C(=O)/C(=C/c2cccs2)SC1=S (stereo not drawn) 87.5%, CCCCC[C@@H]1C=C(C(=O)O)[C@H](c2ccc(C#N)cc2)N1S(=O)(=O)c1ccc(C)cc1 62.3%, O=C(COC(=O)c1ccc(NS(=O)(=O)c2cccs2)cc1O)Nc1ccc(F)cc1 43.1%, Cc1ccc(-c2csc(C(C#N)=C(O)CN3CCN(C(=O)c4ccco4)CC3)n2)cc1 42.8%, Cc1sc2nc(SCC(=O)c3ccc(O)c(O)c3)n(Cc3ccco3)c(=O)c2c1C 60.5%, COc1cc(/C=C2/C(=O)NN(c3cccc(Cl)c3)C2=O)cc(Br)c1O 64%, COc1cc(OC)c(S(=O)(=O)Nc2ccccc2C(=O)O)cc1S(=O)(=O)Nc1ccccc1C(=O)O 63.4%, CCOC(=O)c1c(NC(=O)C2CC=CCC2C(=O)O)sc(C)c1CC (stereo not drawn) 34.6%, CCc1ccc(N2CC(C(=O)Nc3ccc(S(=O)(=O)Nc4nccs4)cc3)CC2=O)cc1 (stereo not drawn) 50.1%, CC(=N\NC(=O)c1cc(Br)ccc1O)/C(=N/O)C(=O)Nc1ccccc1 36.5%, O=C(N[C@@H](Cc1c[nH]c2ccccc12)C(=O)O)OCC1c2ccccc2-c2ccccc21 59.4%, O=S(=O)(Nc1ccc(O)c2ccccc12)c1ccc(OC(F)(F)F)cc1 39%, N#CCC(=O)Nc1ccc(C(=O)OCC(=O)Nc2sc3c(c2C#N)CCCC3)cc1 37.6%, Cc1ccccc1-c1ccc2c(c1)O[C@@H](CN(C)Cc1ccc(C(=O)O)cc1)[C@@H](C)CN([C@H](C)CO)S2(=O)=O 51.3%, COc1ccc(OCC(=O)Nc2nnc(-c3ccco3)s2)cc1 35.6%

Source: PubChem BioAssay AID651821 (The Scripps Research Institute Molecular Screening Center, 2012)
